Reference: PubChem BioAssay (NCATS)
“And” between values parts separate entries of the source, which are not always exact repeats. Identical values can stand only once. Inconclusive results are not listed. The source made the active and inactive calls. Unless noted, the call rests on the fitted dose curve; in most records, active means well fitted curve in the direction sought with a large enough effect; inconclusive means small, poorly fitted or top-dose-only effect, or another doubt; inactive means no such curve, though single readings can be large; an effect the other way counts as inactive or inconclusive.

Key:
[1] = qHTS Assay for Identifying Gametocytocidal Compounds (AID 743244); further: potency means the concentration at half of the fitted maximal effect;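 on max response: on the % scale 0 is the no-effect control and ±100 the full control effect; actives lower the fluorescent signal which means gametocytes are killed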; conditions: P. falciparum 3D7 stage III-V gametocytes, alamarBlue, 72 h; max response: stronger effect = lower value
In short: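 Compounds are pinned into medium, gametocytes (stage III–V, 3D7, 20,000 cells/well) added, and plates held 72 h at 37 °C in 5% CO2. AlamarBlue follows for 24 h before fluorescence reading.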

[2] = qHTS assay for measurement of the activity of small molecule inhibitors on Zika virus induced Caspase-3 activity in human iPSC derived neural progenitor cells (hNPCs) (AID 1224857); further: % of control where 0% means no effect; nearly all actives have a fitted effect of over 65% in size
In short: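 Pretreat hNPCs with compound 1 h; infect ZIKV 2 FFU/cell; 6 h 37 C, 5% CO2; Caspase-Glo 3/7, 30 min RT; luminescence; normalize to no-virus and virus-only wells.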

[3] = qHTS assay for measurement of the activity of small molecule inhibitors on Zika virus induced Caspase-3 activity in human astrocytoma cells (AID 1224859);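 further: plate controls were ZIKV-infected untreated cells for no effect and uninfected cells for full effect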
In short: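 Human SNB-19 astrocytoma cells in RPMI 1640 with 10% FBS receive compound one hour ahead of Zika virus at 2 FFU/cell. After 6 h infection, caspase-3/7 activity is detected by Caspase-Glo luminescence.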

[4] = target: Atrial natriuretic peptide receptor 1 (Homo sapiens) (UniProt P16066); experiment: Natriuretic polypeptide receptor (hNpr1) antagonism - Pilot screen (AID 1347049; calls by dose curve;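 further: HEK293 cells with hNpr1 and GloSensor cGMP luciferase stimulated by 0.1 nM hNppA; agonist-evoked cGMP luminescence read 20 min after hNppA addition; on the % scale 0 is the no-effect control and ±100 the full control effect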)
Chain of Atrial natriuretic peptide receptor 1 (Homo sapiens) (P16066 whole entry, looked up): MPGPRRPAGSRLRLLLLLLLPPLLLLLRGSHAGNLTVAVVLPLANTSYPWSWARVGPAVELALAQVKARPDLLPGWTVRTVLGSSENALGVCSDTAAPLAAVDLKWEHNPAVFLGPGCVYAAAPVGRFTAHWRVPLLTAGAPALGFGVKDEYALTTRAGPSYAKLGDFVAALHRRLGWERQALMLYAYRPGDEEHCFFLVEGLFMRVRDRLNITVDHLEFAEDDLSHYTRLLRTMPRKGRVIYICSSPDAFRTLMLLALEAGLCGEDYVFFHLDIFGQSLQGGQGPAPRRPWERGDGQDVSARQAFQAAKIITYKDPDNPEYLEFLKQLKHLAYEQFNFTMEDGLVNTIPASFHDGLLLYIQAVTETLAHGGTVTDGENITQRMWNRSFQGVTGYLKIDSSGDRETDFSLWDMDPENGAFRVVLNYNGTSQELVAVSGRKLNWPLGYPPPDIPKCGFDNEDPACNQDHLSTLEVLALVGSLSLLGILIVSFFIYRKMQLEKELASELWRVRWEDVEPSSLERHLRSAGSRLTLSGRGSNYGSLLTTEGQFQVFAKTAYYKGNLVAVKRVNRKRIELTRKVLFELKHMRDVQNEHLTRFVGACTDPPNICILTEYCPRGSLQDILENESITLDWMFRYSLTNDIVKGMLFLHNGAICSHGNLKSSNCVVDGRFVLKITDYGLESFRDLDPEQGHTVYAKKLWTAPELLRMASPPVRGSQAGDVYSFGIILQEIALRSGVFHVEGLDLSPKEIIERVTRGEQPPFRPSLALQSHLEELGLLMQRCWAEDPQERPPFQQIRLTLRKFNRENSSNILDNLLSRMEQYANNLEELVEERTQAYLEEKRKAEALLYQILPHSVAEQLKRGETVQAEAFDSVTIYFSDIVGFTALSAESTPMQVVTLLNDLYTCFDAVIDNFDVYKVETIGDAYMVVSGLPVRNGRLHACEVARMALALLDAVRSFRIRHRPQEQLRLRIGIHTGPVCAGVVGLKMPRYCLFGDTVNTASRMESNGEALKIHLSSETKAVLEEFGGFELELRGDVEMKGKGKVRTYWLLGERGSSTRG
In short: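 Cells expressing receptor plus cGMP biosensor are seeded and incubated overnight at 37C, then loaded with GloSensor reagent (2% final) at room temperature for 2 h. Library compounds go on for 30 min. A pre-read precedes agonist (hNppA, 0.1 nM final) and a 20-min readout.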

[5] = NS1 protein of Zika virus - qHTS assay to identify small molecule inhibitors in human HEK 293 cells (AID 1347053);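 further: plate controls were infected untreated cells for no effect and uninfected cells for full effect; nearly all actives have a fitted effect of over 55% in size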
In short: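 TR-FRET signal from two anti-ZIKV NS1 antibodies quantified NS1 in HEK 293 cells 24 h after MR766 infection at MOI = 0.5; compounds were added 1 h before virus. Uninfected cells and infected cells defined the NS1 normalization range.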

[6] = target: T1, Tyrosine-protein phosphatase non-receptor type substrate 1 (Homo sapiens) + Leukocyte surface antigen CD47 (Homo sapiens) (UniProt P78324+Q08722); experiment: CD47-SIRPalpha protein protein interaction - LANCE assay qHTS validation (AID 1347057; active means well fitted curve in the direction sought with a large enough effect in the signal ratio, with a control signal flat, not every such curve was filed as active; the % refers to the signal ratio; further: 0% is about no effect)
T1 sequence (P78324 whole entry, looked up, the tested form may be a part): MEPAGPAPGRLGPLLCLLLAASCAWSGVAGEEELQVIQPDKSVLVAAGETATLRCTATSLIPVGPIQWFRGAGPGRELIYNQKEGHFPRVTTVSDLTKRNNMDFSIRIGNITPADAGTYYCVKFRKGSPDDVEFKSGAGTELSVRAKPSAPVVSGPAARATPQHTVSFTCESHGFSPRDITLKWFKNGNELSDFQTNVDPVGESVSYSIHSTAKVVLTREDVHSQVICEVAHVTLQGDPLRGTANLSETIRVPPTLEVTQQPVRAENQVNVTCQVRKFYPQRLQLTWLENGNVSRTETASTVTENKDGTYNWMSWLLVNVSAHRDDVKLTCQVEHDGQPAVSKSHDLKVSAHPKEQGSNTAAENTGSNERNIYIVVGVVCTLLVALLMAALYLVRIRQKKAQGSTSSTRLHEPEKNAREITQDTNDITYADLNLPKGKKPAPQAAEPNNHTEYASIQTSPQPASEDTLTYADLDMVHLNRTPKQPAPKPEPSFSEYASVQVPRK
T1 sequence (Q08722 whole entry, looked up, the tested form may be a part): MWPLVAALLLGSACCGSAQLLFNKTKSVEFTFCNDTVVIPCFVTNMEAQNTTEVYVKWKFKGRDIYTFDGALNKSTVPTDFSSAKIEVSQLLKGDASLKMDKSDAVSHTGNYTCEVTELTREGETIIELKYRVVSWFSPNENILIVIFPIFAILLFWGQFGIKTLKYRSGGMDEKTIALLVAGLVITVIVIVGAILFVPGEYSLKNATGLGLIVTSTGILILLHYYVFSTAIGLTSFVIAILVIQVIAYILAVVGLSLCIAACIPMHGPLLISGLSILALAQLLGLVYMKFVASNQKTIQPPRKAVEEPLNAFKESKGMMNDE
In short: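 Inhibition of soluble CD47/SIRPalpha ectodomain association by titrated compounds, measured as 665/615 nm time-resolved FRET ratio after sequential 30 min room-temperature incubations.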

[7] = target: Parathyroid hormone/parathyroid hormone-related peptide receptor (Homo sapiens) (UniProt Q03431); experiment: qHTS for PTHR1 Agonists: Optimization Screen against the NCGC LOPAC library (AID 1347079);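 further: GloSensor cAMP luminescence in HEK-293 GP2 cells expressing human PTHR1 with IBMX; 0% is about no effect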
Chain of Parathyroid hormone/parathyroid hormone-related peptide receptor (Homo sapiens) (Q03431 whole entry, looked up): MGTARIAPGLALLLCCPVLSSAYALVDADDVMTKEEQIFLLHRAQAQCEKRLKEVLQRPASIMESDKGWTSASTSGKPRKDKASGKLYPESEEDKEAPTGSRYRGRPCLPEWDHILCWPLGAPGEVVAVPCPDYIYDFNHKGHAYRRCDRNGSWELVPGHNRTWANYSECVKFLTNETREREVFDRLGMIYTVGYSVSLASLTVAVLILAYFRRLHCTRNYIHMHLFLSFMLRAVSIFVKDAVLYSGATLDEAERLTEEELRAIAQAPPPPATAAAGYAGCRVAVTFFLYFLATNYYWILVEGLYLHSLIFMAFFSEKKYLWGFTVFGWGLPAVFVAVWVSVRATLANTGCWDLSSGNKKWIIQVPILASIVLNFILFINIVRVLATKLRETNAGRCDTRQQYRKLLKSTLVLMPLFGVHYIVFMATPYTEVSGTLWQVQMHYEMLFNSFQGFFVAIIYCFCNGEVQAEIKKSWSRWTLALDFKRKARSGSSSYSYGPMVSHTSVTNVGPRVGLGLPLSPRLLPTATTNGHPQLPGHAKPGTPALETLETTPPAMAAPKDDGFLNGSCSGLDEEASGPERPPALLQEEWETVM
In short: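 HEK-293 GP2 cells, PTHR1 + GloSensor cAMP; 3000 cells/well, o/n. Luciferin + IBMX 0.5mM each (stock), 1 hr 37C. Cpd titration, 1 hr 37C. Lum after 15 min RT. Ctrl M-PTH(1-15) top 10uM.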

[8] = P-glycoprotein substrates identified in KB-8-5-11 adenocarcinoma cell line, qHTS therapeutic library screen (AID 1346987); further: nearly all actives have a fitted effect of over 65% in size; further: potency means the concentration at half of the fitted maximal effect
In short: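 Luminescence from CellTiter-Glo, read 5 min after addition, quantified survival of KB-8-5-11 (P-gp-overexpressing) cells exposed to compounds for 72 h. AC50 was derived from concentration-response curves.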

[9] = qHTS of pediatric cancer cell lines to identify multiple opportunities for drug repurposing: Primary screen for TC32 cells (AID 1347089); further: nearly all actives have a fitted effect of over 60% in size; further: potency means the concentration at half of the fitted maximal effect
In short: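 In the primary qHTS, MIPE compounds were tested at 11 concentrations (0.78 nM to 46 µM) and NPC compounds at 8 (0.59 nM to 46 µM) on TC32 cells for 48 h. CellTiter-Glo luminescence gave viability.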

[10] = target: T1, Tyrosine-protein phosphatase non-receptor type substrate 1 (Homo sapiens) + Leukocyte surface antigen CD47 (Homo sapiens); experiment: CD47-SIRPalpha protein protein interaction - HTRF assay qHTS validation (AID 1347058; active means well fitted curve in the direction sought with a large enough effect in the signal ratio, not every such curve was filed as active; the % refers to the signal ratio; further: 0% is about no effect)
In short: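 Soluble extracellular domains (6His-CD47, Avi-tag-biotinylated SIRPalpha) in PBS pH 7.4 with 0.05% IGEPAL CA-630. Compounds were preincubated 30 min at RT with CD47 and anti-His-Eu, then SIRPalpha and SAV-XL665 were added. TR-FRET 665/615 ratio.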

[11] = target: T1, Tyrosine-protein phosphatase non-receptor type substrate 1 (Homo sapiens) + Leukocyte surface antigen CD47 (Homo sapiens); experiment: CD47-SIRPalpha protein protein interaction - Alpha assay qHTS validation (AID 1347059);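 further: bead proximity luminescence from CD47 binding SIRPalpha after compound preincubation with SIRPalpha; on the % scale 0 is the no-effect control and ±100 the full control effect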
In short: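 In PBS (pH 7.4) with 0.05% IGEPAL CA-630, compound is preincubated with biotin-Avi-SIRPalpha ectodomain before His-CD47 ectodomain and affinity beads are added. Light-protected room-temperature incubations; AlphaScreen readout.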

[12] = qHTS assay for cell viability of HEK293 cells (AID 743288); conditions: ATP luminescence (CellTiter-Glo), 18 h, stronger effect = lower value; further: on the % scale 0 is the no-effect control and ±100 the full control effect; nearly all actives have a fitted effect of over 50% in size
In short: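 ATP luminescence (CellTiter-Glo) reports metabolically competent cell number after parental HEK293 cells, 2,000/well, were treated with DMSO-dissolved compounds for 18 h at 37 C; reagent incubation 30 min, room temperature.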

[13] = qHTS assay for cell viability of the p53RE-bla HCT-116 cell line (AID 743292); further: on the % scale 0 is the no-effect control and ±100 the full control effect; nearly all actives have a fitted effect of over 55% in size
In short: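 HCT-116 p53RE-bla cells seeded 4,000/well; 5 h at 37 C; compound (DMSO) added; 16 h at 37 C; CellTiter-Glo added, 30 min RT; luminescence read.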

[14] = qHTS profiling of the MIPE4 collection as inhibitors of Plasmodium falciparum (3D7) proliferation (AID 743344; call rule not given here;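 further: scaled between DMSO vehicle wells and 0.29 µM artemisinin as full inhibition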); conditions: P. falciparum 3D7 in erythrocytes, SYBR Green DNA fluorescence, 72 h; at 28.5 µM (top of the series) unless noted
In short: (§1)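 Parasite DNA was quantified by SYBR Green I fluorescence (ex 485, em 535 nm) after overnight lysis in saponin/Triton buffer at room temperature. Cultures at 0.3% parasitemia and 2.5% hematocrit were first exposed to compound for 72 h at 37 C; signals were normalised to artemisinin (0.29 uM) and vehicle wells.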

[15] = qHTS profiling of the MIPE4 collection as inhibitors of Plasmodium falciparum (DD2) proliferation (AID 743345; call rule not given here); conditions: P. falciparum Dd2 in erythrocytes, SYBR Green DNA, 72 h; at 28.5 µM (top of the series) unless noted
In short: as §1

[16] = qHTS profiling of the MIPE4 collection as inhibitors of Plasmodium falciparum (DD2) proliferation (Rep 2) (AID 743346; call rule not given here); conditions: P. falciparum Dd2 in erythrocytes, SYBR Green DNA, 72 h; at 28.5 µM (top of the series) unless noted
In short: as §1

[17] = qHTS profiling of the MIPE4 collection as inhibitors of Plasmodium falciparum (HB3) proliferation (AID 743347; call rule not given here;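 further: plate controls were DMSO vehicle wells for no effect and artemisinin wells for full effect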); conditions: P. falciparum HB3 in erythrocytes, SYBR Green DNA, 72 h; at 28.5 µM (top of the series) unless noted
In short: as §1

O=[N+]([O-])c1ccc(-c2nc(-c3ccc(F)cc3)c(-c3ccncc3)[nH]2)cc1
inactive: max response [1] -10.7% | Potency [2] | outcome [3] | Potency [4] | Potency [5] | outcome [6] | outcome [7]

Nc1ccc2cc3ccc(N)cc3nc2c1
active: Potency [1] 12.6 µM | Potency [8] 14.6 µM
inactive: Potency [2] | outcome [3]

CCCCCOc1ccccc1/C(=C\SC)n1ccnc1
inactive: Potency [2] | outcome [3] | Potency [5]

C[N+]1(C)CCC(OC(=O)C(O)(c2ccccc2)C2CCCC2)C1 (stereo not drawn)
inactive: max response [1] -10.9% and -9.67% | Potency [2] | outcome [3] | Potency [8] | Potency [9]

CCN(CC)CCNC(=O)c1ccc(NS(C)(=O)=O)cc1
inactive: max response [1] -10.8% | Potency [2] | outcome [3] | Potency [4] | outcome [6] | outcome [10] | Potency [11] | outcome [7]

CCCCCCOC(=O)NC(=N)c1ccc(NCc2nc3cc(C(=O)N(CCC(=O)OCC)c4ccccn4)ccc3n2C)cc1
inactive: Potency [2] | outcome [3] | Potency [5]

OC1(c2ccc(Cl)c(C(F)(F)F)c2)CCN(CCCC(c2ccc(F)cc2)c2ccc(F)cc2)CC1
inactive: Potency [2] | outcome [3]
active: Potency [8] 23.1 µM and 20.6 µM | Potency [9] 16.7 µM

CC(C)C(=O)Nc1cccc(C(F)(F)F)c1
inactive: Potency [2] | outcome [3] | Potency [5] | Potency [9]

CC(=O)[C@@]1(O)CC[C@H]2[C@@H]3C[C@H](C)C4=CC(=O)CC[C@]4(C)[C@H]3CC[C@@]21C
inactive: Potency [2] | outcome [3] | Potency [5] | Potency [9]

Nc1nc(=O)n([C@@H]2O[C@H](CO)[C@@H](O)[C@@H]2F)cc1I
inactive: Potency [2] | outcome [3] | Potency [5]

CCCCCCCCCCCC[N+](C)(C)Cc1ccccc1
active: Potency [1] 5.01 µM
inactive: max response [12] -18.2% | Potency [13] | Potency [2] | outcome [3] | Potency [8]

Nc1c(I)cc(I)c(C(=O)N(CCC(=O)O)c2ccccc2)c1I
inactive: Potency [2] | outcome [3] | Potency [5] | Potency [9]

CC(NCCC(c1ccccc1)c1ccccc1)c1ccccc1 (stereo not drawn)
active: Potency [1] 12.6 µM | Potency [8] 16.4 µM
9.45%: parasite growth, % of DMSO control [14]
inactive: Potency [2] | outcome [3]
16.7%: parasite growth, % of control (lower = inhibition) [16]
9.26%: parasite growth remaining, % of DMSO control (lower = more inhibition) [15]
3.07%: growth, % of control [17]
